# According to PubChem BioAssay AID488969 (Vanderbilt High Throughput Screening Facility, 2010):
# Over roughly 110,000 compounds, “z-score” has its median near -0.1; the highest 2% begin near 2. The list comes from a sample in which the highest values are over-represented; it also holds similar structures and randomly drawn compounds. Activity calls are given as the source filed them.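 How the source made its calls: active means z-score in the third read window above 3 or below -3; inactive means the rest.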
# Molecular target: Metabotropic glutamate receptor 8 (Rattus norvegicus) (UniProt P70579)
# Assay: rat mGluR8 modulators via GIRK flux, primary screen, cell-based, thallium flux, HTS (AID 488969)
# Conditions: HEK293 rat mGluR8, GIRK (G protein-gated inwardly rectifying potassium channel) thallium flux, FluoZin2; at 10 µM; stronger effect = higher value; submaximal glutamate (EC20) added with thallium
# Chain of Metabotropic glutamate receptor 8 (Rattus norvegicus) (P70579 whole entry, looked up): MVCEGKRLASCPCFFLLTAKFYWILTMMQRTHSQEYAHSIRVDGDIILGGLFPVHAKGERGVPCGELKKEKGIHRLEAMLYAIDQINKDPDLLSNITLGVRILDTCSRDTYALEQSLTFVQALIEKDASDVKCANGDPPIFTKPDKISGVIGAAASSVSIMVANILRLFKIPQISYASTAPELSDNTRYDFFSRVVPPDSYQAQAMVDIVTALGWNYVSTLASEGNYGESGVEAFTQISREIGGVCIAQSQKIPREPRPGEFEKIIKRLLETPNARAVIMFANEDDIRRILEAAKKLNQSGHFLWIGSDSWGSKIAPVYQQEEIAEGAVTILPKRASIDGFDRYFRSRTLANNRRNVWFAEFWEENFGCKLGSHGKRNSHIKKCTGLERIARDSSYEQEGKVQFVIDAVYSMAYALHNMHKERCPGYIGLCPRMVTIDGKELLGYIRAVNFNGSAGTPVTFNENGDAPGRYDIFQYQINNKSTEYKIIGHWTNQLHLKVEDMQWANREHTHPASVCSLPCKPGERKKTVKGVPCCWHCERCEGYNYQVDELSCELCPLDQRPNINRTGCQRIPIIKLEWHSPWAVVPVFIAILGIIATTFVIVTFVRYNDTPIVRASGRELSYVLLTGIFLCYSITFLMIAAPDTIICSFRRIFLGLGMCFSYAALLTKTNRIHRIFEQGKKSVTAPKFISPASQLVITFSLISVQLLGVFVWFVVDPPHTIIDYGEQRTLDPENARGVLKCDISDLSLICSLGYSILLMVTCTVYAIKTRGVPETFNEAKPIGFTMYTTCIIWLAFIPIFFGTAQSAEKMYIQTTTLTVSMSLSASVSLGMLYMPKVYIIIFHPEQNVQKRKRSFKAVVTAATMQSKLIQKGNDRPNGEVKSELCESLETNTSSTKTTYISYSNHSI
row,Compound,z-score
1,CCOC(=O)CN1C(=O)C(C)(C)Oc2ccc(C(=O)NC(C)(C)CC)cc21,0.0354
2,Nc1nnc(-c2ccccc2)s1,-0.337
3,CSC(=O)NC12CC3CC(CC(C)(C3)C1)C2,8.08 (active)
4,O=C(COc1ccccc1Cl)Nc1nc(-c2cccs2)cs1,0.4
5,Cc1cc(C(=O)NNC(=S)NC(C)c2ccccc2)cs1 (configuration not stated),-0.281
6,COc1cccc(C(=O)NC(=S)Nc2ccc(N3CCCC3)cc2)c1,-0.087
7,C=CCNC(=O)CSc1cc([N+](=O)[O-])cc(S(=O)(=O)Cc2ccccc2)c1,0.665
8,Cc1cccc(C(=O)NN2C(=O)C3C(c4ccccc4)C=CC(c4ccccc4)C3C2=O)c1 (configuration not stated),0.291
9,Cc1ccc(OCC(=O)NC(=S)Nc2ccc(Br)c(C)n2)cc1,1.02
10,CCOc1ccc(CCNC(=O)C2CCN(C(=O)N(C)C)CC2)cc1OCC,0.862
11,CCCC(=O)NC(=S)NNC(=O)c1ccc([N+](=O)[O-])cc1,-0.394
12,CC12CC3CC(C)(C1)CC(C(=O)NC(=S)N1CCOCC1)(C3)C2,3.1 (active)
13,Cc1nn(C(=O)c2ccccc2)c2c1C(=O)CC(C)(C)C2,2.47
14,C/C(=N\NC(=O)COc1ccccc1F)c1cc2ccccc2o1,-0.0133
15,CCc1ccc2nc(NC(=O)CSCc3c(C)noc3C)sc2c1,-0.0333
16,CN(C)CCCNC(=O)c1ccc(-c2nc(-c3ccc(Cl)cc3)cs2)cc1,3.28 (active)
17,O=C(O)CCN1C(=O)/C(=C/c2ccc(-c3nc4ccccc4s3)o2)SC1=S,1.83
18,Cc1nc(NNC(=O)c2ccc(Cl)cc2Cl)cc(-c2ccccc2)n1,0.141
19,Cc1cc(C)n(S(=O)(=O)c2ccc(C(C)(C)C)cc2)n1,-1.41
20,O=C(COc1ccccc1Cl)Nc1cc(Cl)ccc1Oc1ccccc1,-0.0408
21,CC1(C)Cc2ccccc2-c2nnc(-c3cccnc3)n21,0.241
22,CCCc1ccc(OCC(O)CN2CCN(c3ccccc3)CC2)cc1 (configuration not stated),-0.0136
23,COc1ccc([N+](=O)[O-])cc1NC(=O)C1CCCO1 (configuration not stated),-0.326

row,Compound,z-score
1,CCCCNC(=S)NNC(=O)c1ccco1,-0.0425
2,Cc1cccc(NC(=O)COC(=O)c2ccc3c(=O)n4c(nc3c2)CCC4)c1,2.19
3,CCCC1CC(CSC(=N)N)OC1=O (configuration not stated),-0.478
4,Cc1ccc(OCCCCn2cnc3ccccc32)c(C)c1,-0.0373
5,CCOC(=O)CC12CN3CN(C1)CC(CC(=O)OCC)(C3)C2=O,-0.0089
6,CC1=C(C(=O)Nc2ccc(F)cc2)C(c2ccc(C)o2)C2=C(CC(C)(C)CC2=O)N1 (configuration not stated),0.288
7,COc1ccc(CCNc2oc(COc3ccccc3)nc2C#N)cc1,-0.509
8,CC(NC(=O)COC(=O)/C=C/c1ccc([N+](=O)[O-])cc1)c1ccccc1 (configuration not stated),-0.366
9,Cc1ccc(NC(=O)CN2C(=O)S/C(=C\C(=O)Nc3ccc(Cl)cc3)C2=O)cc1,-0.0557
10,C=CCn1c(SCc2c(F)c(F)c(F)c(F)c2F)nc(O)cc1=O,-0.151
11,O=C(CC12CC3CC(CC(C3)C1)C2)NC(=S)N1CCCCC1,2.58
12,CCN=c1scc(C)n1/N=C/c1ccc(O)c(O)c1O,-0.528
13,O=C(CCCc1c[nH]c2ccccc12)N1CCN(c2ccc(N3CCOCC3)nn2)CC1,-0.501
14,COc1ccc(C(C[N+](=O)[O-])c2c(C)[nH]c3ccccc23)cc1OC (configuration not stated),-2.31
15,CCCCNC(=S)N/N=C/c1cc(C)ccc1C,1.48
16,O=C(NCc1ccc2c(c1)OCO2)C1CC(c2ccccc2O)=NO1 (configuration not stated),0.36
17,CCOC(=O)C(CCCOc1cccc(CC)c1)C(=O)OCC,0.094
18,CCOC(=O)c1c(CNCCN(CC)CC)n(C)c2cc(Br)c(OC)cc12,3.02 (active)
19,CCCCN(CCCC)S(=O)(=O)c1ccc(NC(=O)c2cccs2)cc1,0.572
20,CCCCn1c(-c2csc3c2CCCC3)n[nH]c1=S,6.19 (active)
21,N=c1c2c(ncn1CCN1CCOCC1)Oc1ccc3ccccc3c1C2c1ccccc1 (configuration not stated),4.03 (active)
22,CCCCNC(=S)NNC(=O)c1csc(C(C)C)c1,0.133
23,Cc1ccc(NC(=O)CSc2nc3ccccc3c(=O)n2CCCN2CCCCC2)cc1C,0.975

row,Compound,z-score
1,COc1ccc(CCN2C(=O)C(Oc3ccccc3C)C2c2ccc3c(c2)OCO3)cc1 (configuration not stated),-0.223
2,COc1ccc(C)cc1S(=O)(=O)N(C)CC(=O)N1CCCCCC1,-0.534
3,Cc1ccc(-c2nc3ncccn3c2NC(=O)C2CC2)cc1,0.268
4,c1ccc(C2CCC(N3CCC(N4CCCCC4)CC3)CC2)cc1 (configuration not stated),-0.423
5,Oc1[nH]c2ccccc2c1C=NCC1CCCO1 (configuration not stated),-0.00202
6,CC(/C=N/NC(=O)c1cc(-c2ccc(Cl)cc2)nc2ccccc12)=C\c1ccco1,0.0726
7,O=C(NC(=S)N1CCOCC1)C12CC3CCC(CC(C3)C1)C2,0.454
8,CCOC(=O)c1c(-c2ccc(C)o2)csc1NC(=S)NC(=O)N(C)C,13.6 (active)
9,O=C(C(=O)N1CCCc2ccccc21)N1CCCc2ccccc21,0.0396
10,Cc1nnc(SCC(=O)N2c3ccccc3C(C)(c3ccccc3)CC2(C)C)s1 (configuration not stated),0.611
11,COc1cccc(Nc2ccc(C(=O)O)cc2[N+](=O)[O-])c1,0.594
12,Nc1ccc(SC(F)(F)F)cc1C(=O)c1ccccc1,-0.00154
13,CCOCCc1nnc(NC(=O)c2cccc(F)c2)s1,-0.243
14,O=C(N/N=C/c1ccc(OC(=O)c2ccccc2)cc1)c1ccc(CN2CCOCC2)cc1,0.54
15,O=C(CSc1nnc(CNC(=O)c2ccco2)o1)c1ccccc1,0.135
16,Cc1cc(C)cc(NC(=O)Cn2cc3c(n2)CCCCC3)c1,5.95 (active)
17,CCOC(=O)N1CCN(/C=C(\C#N)c2nc3ccccc3s2)CC1,1.73
18,CC(C)OC(=O)CC12CN3CN(C1)CC(CC(=O)OC(C)C)(C3)C2=O,3.43 (active)
19,Cc1cc(C)cc(NC(=O)CN(C)S(=O)(=O)c2cnc[nH]2)c1,-0.129
20,CC(C)(C)c1ccc(-c2conc2N)cc1,2.09
21,CN1C(=O)CSC1=NCC12CC3CC(CC(C3)C1)C2,-0.123
22,O=C(CN1CCCC1)N1c2ccccc2Sc2ccccc21,-0.191
23,CC(C)(C)NCCCCOc1ccc(F)cc1,2.98

row,Compound,z-score
1,O=C(/C=C/c1ccccc1Cl)NCc1ccco1,-0.133
2,Cc1ccc(NC(=S)N/N=C/c2c(Cl)cccc2Cl)c(C)c1,9.31 (active)
3,C=C(C)C1CC=C(C)/C(=N\NC(=O)CNc2ccccc2OC)C1 (configuration not stated),0.0831
4,O=C(N1CCOCC1)N1CCN(C(=O)N(c2ccccc2)c2ccccc2)CC1,-0.217
5,Cc1ccc(OCC(=O)N/N=C/c2cn(Cc3ccccc3)c3ccccc23)cc1,-0.188
6,NC(=S)N/N=C/c1ccccc1,0.103
7,COc1cc(O)oc1C=Nc1ccc(Cl)cc1,-0.289
8,COc1ccc(NC(=O)Cn2c(=O)n(CC(=O)NCc3ccco3)c(=O)c3ccccc32)cc1,0.213
9,COc1ccc(C(=O)N/C(=C\c2cccc3ccccc23)C(=O)NCCc2c[nH]c3ccccc23)cc1OC,-1.59
10,CCOC(=O)c1ccc(NC(=S)NC(=O)c2nn(CC)cc2Br)cc1,1.17
11,CCCOc1ccc(C(=O)NNC(=S)NC(=O)CC)cc1,3.01 (active)
12,CSc1nc2ccccc2cc1/C=C(\C#N)c1cccc(C)c1,3.99 (active)
13,CC(CCc1ccccc1)NC(=O)Cc1ccc([N+](=O)[O-])cc1 (configuration not stated),-1.51
14,COC(=O)c1[nH]c2ccc(F)cc2c1NC(=O)CCN1CCN(Cc2ccc3c(c2)OCO3)CC1,-0.752
15,CCN(CC)CCNC(=O)C12CC3CC(C)(CC(C)(C3)C1)C2,0.873
16,Cc1ccc(-c2nn(CC(=O)Nc3ccc4c(c3)nc3n4CCOC3)c(=O)c3ccccc23)cc1,-0.236
17,O=C(O)C1[C@H]2C(=O)N(C3CCCC3)C[C@]23C=C[C@H]1O3 (some centres not stated),0.231
18,CCCOc1ccc(-c2csc(N)n2)cc1[N+](=O)[O-],-0.349
19,O=C(Nc1cccc(O)c1)c1cc(-c2ccco2)on1,-0.103
20,COc1ccc(OC)c(C2C(C(=O)O)c3ccccc3C(=O)N2C)c1 (configuration not stated),0.356
21,CCOC(=O)C1=C(C)C(c2ccccc2)NC(=S)N1 (configuration not stated),0.0117
22,CC1(C)CC(=O)C2=C(C1)OC1=C(C(=O)CC(C)(C)C1)C2(C)C,-0.182
23,C=CCN(CC=C)C(=S)NC(=O)/C=C/c1ccc(C)cc1,4.57 (active)

row,Compound,z-score
1,O=C1C(C=NCc2ccccn2)=C(O)c2ccccc21,-0.00613
2,Cc1ccccc1OCc1nnc(SCC(=O)N2CCc3ccccc32)n1C,-0.183
3,Cc1cc(S(=O)(=O)NCC(=O)O)ccc1F,0.254
4,COc1cc(C)ccc1OCCCON1C(=O)CCC1=O,0.122
5,Cc1ccc(NC(=O)COn2nnc3ccc(S(=O)(=O)N(C)C)cc32)cc1F,3.29 (active)
6,Cc1cc(-c2n[nH]c(=S)n2Cc2ccccc2)cs1,0.453
7,CC1CN(C(=O)C2CCCCC2)C(C)CN1C(=O)C1CCCCC1 (configuration not stated),11.1 (active)
8,CC1(C)CC(=O)c2cn3nc(C(F)(F)F)nc3nc2C1,-0.129
9,CN1CCN(CC(=O)Nc2ccc(Oc3ccccc3)cc2)CC1,1.4
10,Cc1ccc(/C=C2/NC(=O)N(c3ccccc3)C2=O)o1,0.187
11,O=C(Nc1ccccc1)c1ccc(N2CCN(c3ccccc3)CC2)c(S(=O)(=O)N2CCOCC2)c1,-0.142
12,CN1CCN(CCNC(=O)c2cc3c(=O)n(C)c4ccccc4c3n2C)CC1,0.327
13,CC(NC(=O)c1ccc(-c2cc(C(F)(F)F)ccc2Cl)o1)c1ccccc1 (configuration not stated),-0.132
14,CC(=O)c1cnn(-c2cc(Oc3ccc(F)cc3)ncn2)c1C,0.354
15,Cc1nonc1OCC(C)(COc1nonc1C)NC(=O)c1ccccc1,-0.133
16,O=[N+]([O-])c1cc(/C=N/N2CCN(C3c4ccccc4-c4ccccc43)CC2)ccc1Cl,0.148
17,Cc1cc(C)c(-n2c(C)cc(/C=C3/NC(=O)NC3=O)c2C)c(C)c1,2.07
18,CC1=NN(C(=O)COc2ccc(C)c(C)c2)C(O)(c2ccc(Cl)cc2)C1 (configuration not stated),-0.32
19,CC1Cc2ccccc2N1C(=S)Nc1ccc(S(N)(=O)=O)cc1 (configuration not stated),0.0257
20,CCNC(=O)COC(=O)C1C(C(=O)OCC)=C(C)NC(C)=C1C(=O)OCC,-0.145
